# High-throughput results as filed in PubChem BioAssay.
# Rows were chosen to be rich in hits. Some 4.1% of all compounds tested hit in one or more screens of this group.
# Bead autofluor: counter-screen for toxin protease inhibitors: compound fluorescence; AID 624483; 360,000 compounds, 3.1% hits; fluorescence intensity (concentration not given with the values); compound autofluorescence counterscreen, microsphere flow cytometry; stronger effect = higher value; in the data active = fluorescence intensity above about 16000; inconclusive = no clear call, values can overlap the other calls
# BoNT-A LC inh2: inhibitors of Botulinum neurotoxin A light chain protease; inhibition, % at 10 µM; 360,000 compounds, 0.17% hits; multiplex microsphere protease substrate cleavage, flow cytometry; AID 588499
# Anthrax LF inh2: inhibitors of Bacillus anthracis lethal factor protease; AID 588501; multiplex microsphere protease cleavage assay, LF; P15917; 360,000 compounds, 0.12% hits; inhibition, % at 10 µM
# MazF activator: MazEF (E. coli) toxin RNase activation; P0AE70; FAM/BHQ RNA-DNA oligo cleavage fluorescence, 5 h; activation, % at 20 µM; 350,000 compounds, 0.32% hits; AID 504720; in the data active = activation above about 50%
# Target sequence (P0AE70 whole entry, looked up): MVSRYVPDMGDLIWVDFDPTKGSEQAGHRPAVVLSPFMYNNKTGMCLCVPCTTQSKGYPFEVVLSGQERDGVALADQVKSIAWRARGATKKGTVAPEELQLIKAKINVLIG
# BoNT-F LC inh: BoNT F light chain protease inhibition; Multiplex microsphere protease cleavage assay, flow cytometry; inhibition, % at 10 µM; 360,000 compounds, 0.22% hits; AID 588497; in the data active = inhibition above about 35%, passing the limit was not always enough; inconclusive = no clear call, values can overlap the other calls
# DUSP3 inh: inhibitors of human VHR1 phosphatase (DUSP3); P51452; recombinant VHR phosphatase, pNPP absorbance; inhibition, % at 13.3 µM; 290,000 compounds, 0.52% hits; AID 1654; in the data active = inhibition above about 50%
# Target sequence (P51452 whole entry, looked up): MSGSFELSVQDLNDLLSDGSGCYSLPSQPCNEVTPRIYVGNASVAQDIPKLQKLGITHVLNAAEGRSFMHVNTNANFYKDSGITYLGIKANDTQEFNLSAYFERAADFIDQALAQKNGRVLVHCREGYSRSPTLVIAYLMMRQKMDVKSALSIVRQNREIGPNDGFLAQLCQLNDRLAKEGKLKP
# Numbers stand for hits; - = inactive; ? = inconclusive; . = no result given. Cut-off read from the data, not from the text of the source, unless noted: active = inhibition above about 30%; inconclusive = no clear call, values can overlap the other calls; inactive = below that.
SMILES,Bead autofluor,BoNT-A LC inh2,Anthrax LF inh2,MazF activator,BoNT-F LC inh,DUSP3 inh
Cc1ccc(C)c(NC(=O)CSc2nnc(-c3ccncc3)n2N)c1,21109,-,-,-,-,-
Cc1cn([C@H]2C[C@H](O)[C@@H](CNC(=O)c3ccccn3)O2)c(=O)[nH]c1=O,-,-,-,-,-,.
CC(C)NC(=O)COC(=O)c1ccccc1CSC1=NCCS1,-,-,-,-,-,-
O=c1oc(-c2cccs2)nc2c1cnn2-c1ccccc1,16820,?,-,-,-,-
COC(=O)c1ccc(CSc2nnc(N)s2)cc1,-,-,-,-,-,-
COc1ccc(CCNC(=O)COC(=O)c2cncc(Br)c2)cc1OC,-,-,-,-,-,.
CCN(CC(=O)Nc1c(F)cccc1F)C(=O)c1ccc(Cl)c(S(=O)(=O)N2CCCCC2)c1,-,-,-,-,-,-
CSc1ccccc1NC(=O)CSCc1ccc(Br)cc1,16464,-,-,-,-,-
Cc1nc(N)c(C#N)c(-c2cccnc2)c1-c1ccccc1,-,-,-,-,-,-
CCN1C(=O)/C(=C/C=C2\N(CC)c3cc(S(=O)(=O)N(C)C)ccc3N2c2ccccc2)SC1=S,-,89,38,-,-,-
COc1cccc(NC(=S)N2CCN(C/C=C/c3ccccc3)CC2)c1,22410,-,-,-,-,-
CN(c1ccccc1)P(=O)(N(C)c1ccccc1)N(C)c1ccccc1,-,-,-,-,-,-
COC(=O)c1ccc(OCCn2cnc3ccccc3c2=O)cc1,19676,-,-,-,-,-
CCCOc1ccc(N2C(=O)CC(N(Cc3ccco3)C(=O)CC)C2=O)cc1 (configuration not stated),-,-,-,-,-,-
COc1ccccc1/C=C/C(=O)c1c2c(c(C)[nH]c1=O)CCCC2,21882,?,-,-,-,-
CC(=O)Nc1ccc(C(=O)Cn2nnc3ccccc3c2=O)cc1,18940,-,-,-,-,-
O=C(Nc1ccc(F)cc1)c1cc2cc(Cl)ccc2[nH]1,-,-,-,-,-,-
Cc1cccc(NC(=O)CNC(=O)COC(=O)C2CC2C)c1C (configuration not stated),-,-,-,-,-,.
CC(C)c1ccc(NC2CCCN(C(=O)CN3C(=O)CSC3=O)C2)cc1 (configuration not stated),-,-,-,-,-,-
O=C(Nc1ccccc1C(=O)O)c1cccc(NS(=O)(=O)c2ccc(Br)cc2)c1,-,-,-,-,-,-
COc1ccccc1CNc1nc(Nc2ccccc2-n2cccn2)c2sccc2n1,-,-,-,.,-,.
COc1ccccc1-c1ccc(=O)n(CC(=O)NCc2ccc3c(c2)OCO3)n1,22769,-,-,-,-,-
COc1ccccc1C(=O)Nn1c(C2CCC2)nc2ccccc2c1=O,23194,?,-,-,-,-
O=C(NC1CCCC1)c1ccc(CSCc2ccccc2F)o1,23171,-,-,-,-,-
O=C(O)CNC(=O)c1ccc(S(=O)(=O)N2CCOCC2)cc1,20309,-,-,-,-,-
SMILES,Bead autofluor,BoNT-A LC inh2,Anthrax LF inh2,MazF activator,BoNT-F LC inh,DUSP3 inh
CCCCCCCCN1C(=O)[C@H](CC(=O)NCCCOC)C[C@@]2(C(=O)OCC)CCCC=C12,-,-,-,.,-,.
CC(=O)Nc1cc(-c2cccc(N)c2)cn2c(-c3ccccc3)cnc12,-,-,-,.,-,.
O=S(=O)(CC(CN1CCCCC1)N1CCCCC1)c1ccc2ccccc2c1 (configuration not stated),-,-,-,-,-,-
COc1ccc(CNCC(O)(c2ccc(Cl)cc2)c2ccc(Cl)cc2)cc1,21174,-,-,-,-,-
O=C(NNC(=O)c1ccccc1F)c1ccc(S(=O)(=O)N2CCCCC2)cc1,-,-,-,-,-,.
CCOC(=O)N1CCN(C(=O)c2cccc(-n3c(=S)[nH]c4cc(Cl)ccc4c3=O)c2)CC1,20777,-,-,-,-,-
CC(C)Cn1nnc2c(=O)oc3ccccc3c21,24285,?,-,-,-,-
COC(=O)c1ccc(NC(=O)CN(C)S(=O)(=O)c2ccc(OC)c(C)c2)cc1,24716,-,-,-,-,-
Cc1sc2nc(CN3CCCC3)nc(N3CCN(S(=O)(=O)c4cccs4)CC3)c2c1C,24350,?,-,-,-,-
COC(=O)C(=Cc1ccc(-c2ccsc2C(=O)OC)o1)C(=O)OC,-,-,-,-,-,-
COC(=O)C1CCN(C(=O)/C(C)=C\c2ccccc2)CC1,-,-,-,-,-,-
Cc1cc(C(=O)N2CCN(c3ncccn3)CC2)c(C)o1,21168,-,-,-,-,-
Cc1c(C(=O)NCc2ccccn2)sc2nc(-c3ccc(F)cc3)cn12,19364,-,-,-,-,-
CC(C)CNc1ncnc2c1ncn2[C@H]1CN(Cc2ccc(F)cc2)C[C@@H](CO)O1,-,-,-,.,-,.
Cc1ccc(S(=O)(=O)Nc2nsc(N)n2)cc1,17173,-,-,-,-,-
CCOC(=O)c1c(C)[nH]c(C(=O)CSc2ccc(Cl)cc2)c1C,16362,?,-,-,-,-
CC(=O)N1CCN(Cc2nc3cc(NC(=O)C4CCCCC4)ccc3n2C)CC1,20181,?,-,-,-,-
Cc1ccc(C(=O)NCCNc2ccc(Cl)cc2[N+](=O)[O-])o1,22948,?,-,-,-,-
O=C(Nc1ccccc1)C1CCCCC1,21764,?,-,-,-,-
O=C(NCc1ccccn1)Nc1cccc([N+](=O)[O-])c1,-,-,-,-,-,-
CCC(C)Nc1nc2ccccc2n2c(C)nnc12 (configuration not stated),-,-,-,-,-,-
COc1cc(Cl)c(C)cc1NC(=O)CN1C(=O)C2CCCCC2C1=O (configuration not stated),-,-,-,-,-,.
O=S(=O)(c1cccc(-c2csc(-c3ccccc3)n2)c1)N1CCOCC1,-,-,-,-,-,-
CCOC(=O)CON1C(=O)c2ccccc2C1=O,-,-,-,-,-,-
CCc1nc2ccc(C(=O)N3CCN(C(=O)c4ccco4)CC3)cn2c1N(C)C(=O)COc1ccccc1,-,-,-,.,-,.
CN1CC(c2ccc(C#N)cc2)C2(COc3ccccc3C2=O)C12C(=O)Nc1ccccc12 (configuration not stated),19424,-,-,-,-,-
CCN1C(=O)c2ccccc2S(=O)(=O)c2ccc(C(=O)NCCOC)cc21,-,-,-,-,61,-
